# Screening data as filed in PubChem BioAssay.
# LDHA block: qHTS assay for inhibitors of human lactate dehydrogenase. L-lactate dehydrogenase A chain (Homo sapiens), P00338. purified LDHA, NADH/diaphorase-resazurin fluorescence; stronger effect = lower value. activity change, % (values are at about 110 or 230 µM). actives 0.15% (n = 480,000). AID 1347041, 2019; in the data active = activity change below about -30%; inconclusive = mostly about -25% to -30%;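 note: plate controls were DMSO wells for no effect and wells without enzyme for full effect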
#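 LDH5 2 nM; NADH 0.06 mM, pyruvate 0.2 mM; 200 mM Tris pH 7.4, EDTA, Tween-20; 5 min RT. Detection: diaphorase 0.133 mg/mL + resazurin 37 µM, fluorescence ex540/em590 at 0 and 20 min; normalized to enzyme-free and DMSO wells.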
# TrxR1 substrate: qHTS Assay for Substrates of Mammalian Selenoprotein Thioredoxin Reductase 1 (TrxR1): qHTS | AID 588456, 2011 | Potency, µM (top dose mostly 114 µM), without a hit: top-dose activity change, negative = substrate turnover | purified TrxR1 substrate turnover, NADPH consumption readout | Thioredoxin reductase 1, cytoplasmic (Rattus norvegicus), O89049 | actives 0.01% (n = 390,000); note: potency is the fitted concentration of half-maximal effect; nearly all actives have a fitted effect of over 50% in size
# Target sequence (O89049 whole entry, looked up): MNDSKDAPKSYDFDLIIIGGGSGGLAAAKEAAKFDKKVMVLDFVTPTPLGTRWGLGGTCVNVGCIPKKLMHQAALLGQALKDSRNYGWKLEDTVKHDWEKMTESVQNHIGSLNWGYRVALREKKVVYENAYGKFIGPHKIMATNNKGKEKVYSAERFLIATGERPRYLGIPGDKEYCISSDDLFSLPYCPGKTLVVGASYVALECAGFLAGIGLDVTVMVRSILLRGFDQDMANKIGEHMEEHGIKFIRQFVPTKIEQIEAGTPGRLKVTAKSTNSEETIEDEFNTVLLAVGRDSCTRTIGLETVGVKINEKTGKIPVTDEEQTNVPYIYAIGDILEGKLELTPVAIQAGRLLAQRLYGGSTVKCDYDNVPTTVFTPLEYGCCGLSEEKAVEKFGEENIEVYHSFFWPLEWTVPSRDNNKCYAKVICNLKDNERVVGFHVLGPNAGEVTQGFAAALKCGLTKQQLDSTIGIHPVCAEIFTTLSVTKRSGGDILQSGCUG
#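 Rat TrxR1, dispensed at 90 nM, was prereduced with 400 uM NADPH (final) for 5 min at ~22 deg C, then incubated with compound 15 min before 400 uM selenite. A first-read NADPH fluorescence drop versus no-compound background flagged substrates.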
# GALK inhibitor: qHTS Assay for Inhibitors of Human Galactokinase (GALK) | P51570 | Potency, µM (top dose mostly 57.5 µM), for inactives: at the highest dose activity change, negative = inhibition, usual class: inhibitors | Purified GALK, Kinase-Glo residual ATP luminescence | actives 0.007% (n = 270,000) | AID 1868, 2009; note: potency is the fitted concentration of half-maximal effect
#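 Quantitative HTS: GALK 5 nM, ATP 35 uM, galactose 100 uM, 1 h room temperature, then luciferase-based ATP detection.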
# PI4K2A block: qHTS for small molecular inhibitors of PI4K2A; Phosphatidylinositol 4-kinase type 2-alpha (Homo sapiens), Q9BTU6; purified PI4K2A, ADP-Glo luminescence, 1 h; stronger effect = lower value; activity change, negative = inhibition, % at 76.9 µM; actives 0.13% (n = 420,000); AID 1346378, 2018; in the data active = activity change below about -50%; inconclusive = mostly about -30% to -49%;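 note: -100% = wells without enzyme as full effect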
#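 In this quantitative HTS, ADP production by PI4K2A was quantified luminescently after 1 h at ambient temperature; 100 microM adenosine served as plate-quality control.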
# a7 integrin act: qHTS for Activators of Integrin-Mediated Alleviation for Muscular Dystrophy; actives 0.064% (n = 350,000); Potency, µM (series often up to 38.3 µM), without a hit: top-dose activation, most hits filed as activators; alpha7betagal myoblasts, beta-gal FDG fluorescence, 48 h;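 note: potency is the fitted concentration of half-maximal effect; 100% = response of the positive control SU9516; nearly all actives have a fitted effect of over 60% in size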
#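 alpha7betagal+/- myoblasts (passage 13, 250/well) treated 48 h at 37C with compounds at 1:260 dilution of DMSO stock. Lysed, then beta-galactosidase activity read as FDG fluorescence (ex 480/em 540) after 30 min, with pre-read for autofluorescence.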
# TrxR1 inh: qHTS Assay for Inhibitors of Mammalian Selenoprotein Thioredoxin Reductase 1 (TrxR1): qHTS; Thioredoxin reductase 1, cytoplasmic (Rattus norvegicus), O89049; recombinant rTrxR1, NADPH fluorescence consumption, selenite substrate; Potency, µM (titrated, usually from 114 µM), inactives show at the highest dose activity change, negative = inhibition, actives largely listed as inhibitors; actives 1% (n = 390,000); AID 588453, 2011; note: potency is the fitted concentration of half-maximal effect; nearly all actives have a fitted effect of over 65% in size
#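 Rat TrxR1 (90 nM in the dispensed reagent) was pre-reduced with 400 uM NADPH for 5 min at room temperature, then incubated with compound for 15 min. After 400 uM selenite was added, NADPH fluorescence (Ex 340/Em 450 nm) was followed for 8 min.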
# * marks the source's active call; other numbers are inactive results; ? = inconclusive; . = no result given; ! = repeats disagree; [ ] = dose if it differs, or a comment. Sampled rows, rich in hits. Any-hit rate of the full collection: about 1.1%. Unless noted, calls come from the whole dose curve; as a rule, active = well fitted curve in the direction sought with a large enough effect; inconclusive = small, poorly fitted or top-dose-only effect, or another doubt; inactive = no such curve, though single readings can be large; an effect the other way counts as inactive or inconclusive. Unless noted, % is set by controls: 0 for no effect and ±100 for the full control effect.
SMILES,LDHA block,TrxR1 substrate,GALK inhibitor,PI4K2A block,a7 integrin act,TrxR1 inh
CCOc1ccc(/C=C/c2nc3ccccc3n2S(=O)(=O)c2cccc(Cl)c2)cc1,-5,-2%,.,-70*,.,22%
Cc1oc2cc(OC(=O)c3ccco3)ccc2c(=O)c1-c1ccc(Br)cc1,-34*,.,.,.,.,.
CC(=O)Oc1ccc(N2C(=O)CCC2=O)cc1,-4,7%[57.1 µM],-2%,6,-10%,7%[11.4 µM]
Cc1ccc(O)c(NC2=C(Cl)C(=O)N(Cc3ccccc3)C2=O)c1,8,-4%,-4%,-5,23%,10µM*
O=C1N/C(=N\S(=O)(=O)Cc2ccccc2)S/C1=C/c1cc([N+](=O)[O-])ccc1O,-37*,?,.,-3,1%,-30%
CC(=O)NNC(=O)COC(=O)c1ccccc1Sc1ccccc1C#N,5,.,.,.,.,.
COc1cc(NC(=O)COc2ccc3c(C)c(C)c(=O)oc3c2)cc(OC)c1,-1,.,.,.,.,.
O=C(N/N=C/c1ccc([N+](=O)[O-])o1)c1ccc(O)cc1,-4,-3%,-1%,0,.,20µM*
Nc1ccc2c(c1)C/C(=C/c1ccco1)C2=O,-2,-5%,5%,-24,-9%,56µM*
COC(=O)c1c(N2C(=O)CC(Sc3ccccc3C(=O)O)C2=O)sc2c1CCCC2 (stereo unspecified),-4,3%,6%,6,?,79µM*
Cc1cc(-c2csc(N)n2)c(C)n1C,10,-3%,1%,-28,0%,?
O=C(CCc1ncc(-c2ccc(F)cc2F)o1)Nc1ccc(Cl)cc1,11,.,.,.,.,.
O=C1Nc2ccccc2/C1=C\C(=O)c1ccccc1,-19,-7%,.,6,-72%,?
COc1cccc(NS(=O)(=O)c2ccc3c(c2)C2C=CCC2C(c2ccc(C(=O)O)cc2)N3)c1 (stereo unspecified),16,-10%,-5%,-5,14%,40µM*
CN(Cc1ccccc1NC(=O)Cc1ccc(C(F)(F)F)cc1)C1CCCCC1,1,.,.,.,.,.
CCNc1ccc2noc3c2c1C(=O)c1ccccc1-3,16,1%[57.1 µM],-1%,-22,-52%,-5%[57.1 µM]
CCC(C)NC(=O)c1ccc2nc(-c3ccco3)c(-c3ccco3)nc2c1 (stereo unspecified),14,-10%,.,.,.,2.8µM*
O=C(CCN1CCc2ccccc2CC1)c1ccc2c(c1)OCCO2,-10,3%,2%,22,-67%,0.32µM*
C=CCOc1ccc(C(c2c(O)nc(SC)[nH]c2=O)c2c(O)nc(SC)[nH]c2=O)cc1,-5,8%,.,-11,0%,7.9µM*
C=CCn1c(COc2ccc(Cl)cc2)nnc1SCc1ccc(C#N)cc1,2,-5%,3%,-5,11µM*,11%
Cc1ccc(O)c(NC(=O)c2cc(-c3ccccn3)nc3ccccc23)c1,2,.,.,.,.,.
O=C(O)c1cc(NCc2cc(O)ccc2O)ccc1O,15,7%,.,.,.,40µM*
COCc1ccc(C(=O)N2CCCC(CNC(=O)c3ccc(F)cc3)C2)o1 (stereo unspecified),-2,-8%,6%,0,15%,35µM*
CC(=O)Nc1ncc2c(n1)CC(c1ccc(C(C)(C)C)cc1)CC2=O (stereo unspecified),-7,.,.,.,.,.
N=C(N)SCc1ncccc1O,-4,-5%,-2%,2,18%,32µM*
CCC(C)C(=O)NCc1cccc(COC)c1 (stereo unspecified),7,.,.,.,.,.
